Data published in paper PMC11062922 (Nature Chemical Biology, 2023).
Like-named read-outs stand apart in the source and are kept apart here.

Tests used:
Set-up in all cases: species or system human, MV4-11 + K-562 + COLO205 + SK-N-BE2 + OVCAR-8
[1] = system: CDK7; conditions: read-out: apparent Kd, compound concentrations: 100 nM and 1000 nM (sheet 'Samples'), n = 1
[2] = system: PLK4; conditions: read-out: apparent Kd, n = 1
[3] = system: PRKCD; conditions: read-out: apparent Kd, n = 1
[4] = system: PTK2B; conditions: read-out: apparent Kd, compound concentrations: 100 nM and 1000 nM (sheet 'Samples'), n = 1
[5] = system: STK4; conditions: read-out: apparent Kd, n = 1
[6] = system: MAPK9; conditions: read-out: apparent Kd, n = 1
[7] = system: PKN1; conditions: read-out: apparent Kd, n = 1
[8] = system: PKN3; conditions: read-out: apparent Kd, n = 1
[9] = system: PRKAG1; conditions: read-out: apparent Kd, compound concentrations: 100 nM and 1000 nM (sheet 'Samples'), n = 1
[10] = system: PTK2; conditions: read-out: apparent Kd; compound concentrations: 100 nM and 1000 nM (sheet 'Samples'), CATDS: 2.57578339913308E-2; n = 1
[11] = system: RPS6KA6; conditions: read-out: apparent Kd, compound concentrations: 100 nM and 1000 nM (sheet 'Samples'), n = 1
[12] = system: SIK2; conditions: read-out: apparent Kd, n = 1
[13] = system: LATS1; conditions: read-out: apparent Kd, n = 1
[14] = system: MARK3; conditions: read-out: apparent Kd; compound concentrations:100 nM and 1000 nM (sheet 'Samples'); n = 1
[15] = system: MARK4; conditions: read-out: apparent Kd, n = 1
[16] = system: PRKD3; conditions: read-out: apparent Kd, n = 1
[17] = system: RIOK2; conditions: read-out: apparent Kd; compound concentrations:100 nM and 1000 nM (sheet 'Samples'); n = 1
[18] = compound concentrations:100 nM and 1000 nM (sheet 'Samples')

Cl.Cn1cc(C2=C(c3c4n(c5ccccc35)CCNC4)C(=O)NC2=O)c2ccccc21 [RO0318365-001]
potency estimated from few doses ([1]; CATDS: 7.1923944144695898E-2): 734 nM | potency estimated from few doses ([2]; compound concentrations: 100 nM and 1000 nM (sheet 'Samples'), CATDS: 5.91687426181325E-2): 1100 nM | potency estimated from few doses ([3]; compound concentrations: 100 nM and 1000 nM (sheet 'Samples'), CATDS: 4.8671677826933601E-2): 1810 nM | potency estimated from few doses ([4]; CATDS: 6.7595952047570504E-2): 828 nM

CN(C)c1ccc2c(c1)/C(=C/Nc1ccc(S(N)(=O)=O)cc1)C(=O)N2 [GW416469X]
potency estimated from few doses ([5]; compound concentrations: 100 nM and 1000 nM (sheet 'Samples'), CATDS: 7.4915408427864094E-2): 1510 nM

Cl.Cn1c(=O)c(Cc2ccccc2F)cc2cnc(NC3CCOCC3)nc21 [RO3305377-001]
potency estimated from few doses ([1]; CATDS: 3.4029245989281497E-2): 380 nM | potency estimated from few doses ([6]; compound concentrations: 100 nM and 1000 nM (sheet 'Samples'), CATDS: 2.8205864879245399E-2): 529 nM | potency estimated from few doses ([7]; compound concentrations: 100 nM and 1000 nM (sheet 'Samples'), CATDS: 1.63422390888056E-2): 2080 nM | potency estimated from few doses ([8]; compound concentrations: 100 nM and 1000 nM (sheet 'Samples'), CATDS: 1.86767996374981E-2): 1350 nM | potency estimated from few doses ([2]; compound concentrations: 100 nM and 1000 nM (sheet 'Samples'), CATDS: 2.6104796567006299E-2): 613 nM | potency estimated from few doses ([9]; CATDS: 2.2977618233773301E-2): 801 nM | potency estimated from few doses ([4]; CATDS: 3.3520584845693903E-2): 390 nM | potency estimated from few doses [10]: 630 nM | potency estimated from few doses ([11]; CATDS: 2.9562664752210699E-2): 485 nM | potency estimated from few doses ([12]; compound concentrations: 100 nM and 1000 nM (sheet 'Samples'), CATDS: 2.09056260277059E-2): 998 nM

O=C(Nc1n[nH]c2nc(-c3ccccc3O)ccc12)C1CC1 [SB-711880]
potency estimated from few doses [13, 18]: 1030 nM | potency estimated from few doses [14]: 1610 nM | potency estimated from few doses [15, 18]: 1680 nM | potency estimated from few doses [2, 18]: 867 nM | potency estimated from few doses [16, 18]: 570 nM | potency estimated from few doses [12, 18]: 547 nM | potency estimated from few doses [5, 18]: 345 nM

CCn1c(-c2nonc2N)nc2cncc(C(=O)N3CC[C@H](N)C3)c21.Cl [SB-772077-B]
potency estimated from few doses [7, 18]: 484 nM | potency estimated from few doses [8, 18]: 1710 nM | potency estimated from few doses [3, 18]: 843 nM

Cc1cc(NC(=O)c2cccc(NC(=O)/C=C/CN(C)C)c2)ccc1Nc1nccc(-c2cccnc2)n1 [JNK-IN-7]
potency estimated from few doses [6, 18]: 6.45 nM | potency estimated from few doses [17]: 720 nM

Nc1nccc(-c2ccc3c(N)n[nH]c3c2)n1 [GSK1034945A]
potency estimated from few doses [14]: 1040 nM | potency estimated from few doses [15, 18]: 1790 nM

COc1ccc(Nc2nccc(NCCNC(=O)Nc3cc(C)ccc3C)n2)cc1 [GSK1379899A]
potency estimated from few doses ([9]; CATDS: 5.18818459595803E-2): 1070 nM | potency estimated from few doses ([4]; CATDS: 5.6831578265935698E-2): 876 nM | potency estimated from few doses ([11]; CATDS: 5.53882917247734E-2): 926 nM

COc1cccc(C2=C(c3c(C)n(C)c4ccccc34)C(=O)NC2=O)c1 [RO3300167-000]
potency estimated from few doses ([13]; compound concentrations: 100 nM and 1000 nM (sheet 'Samples'), CATDS: 7.6284475672850502E-2): 1700 nM | potency estimated from few doses ([15]; compound concentrations: 100 nM and 1000 nM (sheet 'Samples'), CATDS: 8.0513919134026293E-2): 1480 nM | potency estimated from few doses ([16]; compound concentrations: 100 nM and 1000 nM (sheet 'Samples'), CATDS: 7.4607672697658597E-2): 1800 nM | potency estimated from few doses ([5]; compound concentrations: 100 nM and 1000 nM (sheet 'Samples'), CATDS: 0.12261986260266899): 646 nM
